Test results published in the supplement of paper PMC10849652.
About 7,900 targets were measured; listed, in parts, are those with a hit and a random draw of the rest. About 0.6% of all pairs of compound and target were hits.

Compound: c1cn2cc(-c3ccc4cn[nH]c4c3)nc(Nc3ccc(N4CCOCC4)cc3)c2n1 [entospletinib]
Assay: log2 fold change, soluble protein after heating vs DMSO (PISA); higher = thermal stabilisation; K562 cells, 10 uM, 30 min; active = over 0.2 and 3.5 SD of the protein, either way, in both replicates (recomputed)
In short: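 K562 cells at 2×10^6 cells/mL were treated for 30 min with 10 μM compound, and aliquots were heated for 3 min over 48°C-58°C before pooling. Extraction used PBS with 0.5% NP-40 at 4°C, and soluble protein was the supernatant after 21,000xg for 90 min, measured by TMTpro 16plex LC-MS/MS with channel sums equalised. Thermal stability values, relative to control samples and from duplicates, are log2 fold changes.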

Chain of UniProt P41208 (P41208 whole entry, looked up): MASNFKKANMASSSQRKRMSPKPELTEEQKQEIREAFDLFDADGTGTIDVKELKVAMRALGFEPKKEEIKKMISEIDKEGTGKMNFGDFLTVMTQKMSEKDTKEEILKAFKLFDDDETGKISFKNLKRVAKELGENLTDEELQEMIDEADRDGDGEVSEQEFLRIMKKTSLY
Chain of UniProt Q8IX12 (Q8IX12 whole entry, looked up): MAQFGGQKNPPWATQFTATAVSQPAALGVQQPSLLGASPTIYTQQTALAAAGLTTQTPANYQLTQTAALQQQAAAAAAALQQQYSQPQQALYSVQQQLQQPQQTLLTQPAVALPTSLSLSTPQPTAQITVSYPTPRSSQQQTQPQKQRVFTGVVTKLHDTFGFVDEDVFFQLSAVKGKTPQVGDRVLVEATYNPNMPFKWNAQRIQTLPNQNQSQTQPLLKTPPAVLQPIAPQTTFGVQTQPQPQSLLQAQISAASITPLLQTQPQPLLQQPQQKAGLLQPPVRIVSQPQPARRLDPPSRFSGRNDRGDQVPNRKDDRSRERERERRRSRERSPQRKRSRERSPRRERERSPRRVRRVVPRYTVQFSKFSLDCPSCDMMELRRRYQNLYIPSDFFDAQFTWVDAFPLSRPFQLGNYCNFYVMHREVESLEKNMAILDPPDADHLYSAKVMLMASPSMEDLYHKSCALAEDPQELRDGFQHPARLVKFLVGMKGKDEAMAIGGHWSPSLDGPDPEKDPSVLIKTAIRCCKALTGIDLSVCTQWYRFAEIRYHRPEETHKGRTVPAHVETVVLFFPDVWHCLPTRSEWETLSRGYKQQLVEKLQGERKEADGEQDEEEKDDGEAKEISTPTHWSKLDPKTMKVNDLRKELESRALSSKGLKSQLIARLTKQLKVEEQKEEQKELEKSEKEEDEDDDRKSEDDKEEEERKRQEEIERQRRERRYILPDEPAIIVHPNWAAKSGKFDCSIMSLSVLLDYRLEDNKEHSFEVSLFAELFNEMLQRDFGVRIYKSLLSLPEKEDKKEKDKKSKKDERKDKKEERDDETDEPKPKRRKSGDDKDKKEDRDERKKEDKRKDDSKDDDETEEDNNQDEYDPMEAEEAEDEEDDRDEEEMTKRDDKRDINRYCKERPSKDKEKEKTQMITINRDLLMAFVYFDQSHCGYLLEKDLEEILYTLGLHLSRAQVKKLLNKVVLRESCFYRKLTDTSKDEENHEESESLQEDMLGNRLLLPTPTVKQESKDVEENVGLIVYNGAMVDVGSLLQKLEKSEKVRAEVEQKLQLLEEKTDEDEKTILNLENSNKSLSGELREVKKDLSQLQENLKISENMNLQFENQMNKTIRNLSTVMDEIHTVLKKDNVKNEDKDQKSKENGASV
Chain of UniProt Q13286 (Q13286 whole entry, looked up): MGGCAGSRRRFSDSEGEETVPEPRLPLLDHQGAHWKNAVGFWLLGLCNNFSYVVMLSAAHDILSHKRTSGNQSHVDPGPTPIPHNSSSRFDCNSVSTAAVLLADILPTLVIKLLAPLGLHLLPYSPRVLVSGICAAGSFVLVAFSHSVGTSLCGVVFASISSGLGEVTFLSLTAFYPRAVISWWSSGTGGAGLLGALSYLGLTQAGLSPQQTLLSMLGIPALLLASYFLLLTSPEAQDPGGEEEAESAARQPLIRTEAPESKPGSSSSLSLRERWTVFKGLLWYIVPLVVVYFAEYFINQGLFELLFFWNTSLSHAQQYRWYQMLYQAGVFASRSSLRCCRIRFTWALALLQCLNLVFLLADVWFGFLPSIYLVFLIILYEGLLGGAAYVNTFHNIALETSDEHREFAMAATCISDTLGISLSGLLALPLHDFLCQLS
Chain of UniProt Q8NHZ8 (Q8NHZ8 whole entry, looked up): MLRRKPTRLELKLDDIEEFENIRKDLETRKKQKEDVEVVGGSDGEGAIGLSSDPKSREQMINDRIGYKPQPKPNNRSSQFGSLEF
Chain of UniProt Q01459 (Q01459 whole entry, looked up): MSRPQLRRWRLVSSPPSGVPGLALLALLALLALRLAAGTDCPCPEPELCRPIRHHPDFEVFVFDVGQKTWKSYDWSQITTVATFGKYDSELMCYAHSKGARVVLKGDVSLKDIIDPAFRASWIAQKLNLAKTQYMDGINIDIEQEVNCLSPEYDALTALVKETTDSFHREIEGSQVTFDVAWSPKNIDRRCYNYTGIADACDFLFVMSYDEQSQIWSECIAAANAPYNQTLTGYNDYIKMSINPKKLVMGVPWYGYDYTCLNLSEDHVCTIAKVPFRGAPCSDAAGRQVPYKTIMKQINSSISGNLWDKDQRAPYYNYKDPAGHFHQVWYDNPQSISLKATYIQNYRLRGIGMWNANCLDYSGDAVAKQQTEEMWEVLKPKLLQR
Chain of UniProt Q7L3B6 (Q7L3B6 whole entry, looked up): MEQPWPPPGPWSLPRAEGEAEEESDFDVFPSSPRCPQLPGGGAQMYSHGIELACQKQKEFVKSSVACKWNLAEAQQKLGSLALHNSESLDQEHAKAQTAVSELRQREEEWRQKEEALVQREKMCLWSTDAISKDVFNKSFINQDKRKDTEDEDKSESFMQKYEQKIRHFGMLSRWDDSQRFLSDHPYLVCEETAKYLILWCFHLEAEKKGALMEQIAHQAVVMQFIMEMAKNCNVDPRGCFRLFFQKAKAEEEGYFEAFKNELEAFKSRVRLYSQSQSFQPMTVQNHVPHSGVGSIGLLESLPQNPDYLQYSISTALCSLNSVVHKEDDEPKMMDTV
Chain of UniProt P51911 (P51911 whole entry, looked up): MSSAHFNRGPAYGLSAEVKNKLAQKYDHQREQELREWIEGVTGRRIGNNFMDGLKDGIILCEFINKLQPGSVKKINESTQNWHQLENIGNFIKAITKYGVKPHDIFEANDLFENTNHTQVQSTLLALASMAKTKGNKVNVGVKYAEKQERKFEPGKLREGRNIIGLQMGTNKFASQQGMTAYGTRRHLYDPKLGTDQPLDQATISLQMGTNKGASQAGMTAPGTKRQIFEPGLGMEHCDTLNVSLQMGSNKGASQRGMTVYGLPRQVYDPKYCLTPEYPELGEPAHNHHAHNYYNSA
Chain of UniProt O60563 (O60563 whole entry, looked up): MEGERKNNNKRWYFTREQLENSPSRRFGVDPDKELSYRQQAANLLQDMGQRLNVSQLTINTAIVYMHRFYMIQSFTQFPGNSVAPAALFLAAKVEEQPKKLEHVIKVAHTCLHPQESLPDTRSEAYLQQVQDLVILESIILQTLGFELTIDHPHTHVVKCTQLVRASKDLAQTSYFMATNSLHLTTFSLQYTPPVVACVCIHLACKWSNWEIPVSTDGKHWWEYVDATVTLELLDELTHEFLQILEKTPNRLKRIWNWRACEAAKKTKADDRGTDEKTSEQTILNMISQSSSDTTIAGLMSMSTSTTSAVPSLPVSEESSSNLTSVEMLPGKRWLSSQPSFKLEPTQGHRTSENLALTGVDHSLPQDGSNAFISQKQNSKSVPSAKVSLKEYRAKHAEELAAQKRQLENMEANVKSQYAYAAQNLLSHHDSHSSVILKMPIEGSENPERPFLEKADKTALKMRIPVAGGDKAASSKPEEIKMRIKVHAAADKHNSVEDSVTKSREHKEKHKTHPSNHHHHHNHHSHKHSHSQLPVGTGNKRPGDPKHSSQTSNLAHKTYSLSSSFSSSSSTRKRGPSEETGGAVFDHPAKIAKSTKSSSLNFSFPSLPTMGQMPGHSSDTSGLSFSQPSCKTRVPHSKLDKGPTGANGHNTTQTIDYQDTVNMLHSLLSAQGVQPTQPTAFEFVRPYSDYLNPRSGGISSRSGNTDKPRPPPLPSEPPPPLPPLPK
Chain of UniProt P51798 (P51798 whole entry, looked up): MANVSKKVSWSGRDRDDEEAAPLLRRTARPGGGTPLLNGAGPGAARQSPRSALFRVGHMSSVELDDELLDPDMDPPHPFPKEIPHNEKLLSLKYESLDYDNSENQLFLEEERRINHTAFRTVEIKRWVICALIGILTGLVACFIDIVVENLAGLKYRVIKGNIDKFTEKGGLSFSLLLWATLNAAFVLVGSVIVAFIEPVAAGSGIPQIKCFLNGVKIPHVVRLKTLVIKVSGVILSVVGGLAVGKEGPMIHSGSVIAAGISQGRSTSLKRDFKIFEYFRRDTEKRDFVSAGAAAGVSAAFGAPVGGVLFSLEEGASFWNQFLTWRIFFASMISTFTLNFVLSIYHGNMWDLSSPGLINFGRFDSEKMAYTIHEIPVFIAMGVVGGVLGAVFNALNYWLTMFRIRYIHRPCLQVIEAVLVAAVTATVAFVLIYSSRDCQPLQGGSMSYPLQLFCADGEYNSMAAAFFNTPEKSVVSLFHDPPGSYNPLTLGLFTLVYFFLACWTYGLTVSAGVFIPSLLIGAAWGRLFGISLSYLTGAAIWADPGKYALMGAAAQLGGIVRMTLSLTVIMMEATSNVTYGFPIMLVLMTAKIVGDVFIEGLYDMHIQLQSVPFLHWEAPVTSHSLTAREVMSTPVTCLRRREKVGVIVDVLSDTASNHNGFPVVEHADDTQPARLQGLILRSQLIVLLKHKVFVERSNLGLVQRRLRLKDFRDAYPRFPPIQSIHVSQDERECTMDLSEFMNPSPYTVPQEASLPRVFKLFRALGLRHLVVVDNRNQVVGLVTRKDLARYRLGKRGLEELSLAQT
Chain of UniProt Q15417 (Q15417 whole entry, looked up): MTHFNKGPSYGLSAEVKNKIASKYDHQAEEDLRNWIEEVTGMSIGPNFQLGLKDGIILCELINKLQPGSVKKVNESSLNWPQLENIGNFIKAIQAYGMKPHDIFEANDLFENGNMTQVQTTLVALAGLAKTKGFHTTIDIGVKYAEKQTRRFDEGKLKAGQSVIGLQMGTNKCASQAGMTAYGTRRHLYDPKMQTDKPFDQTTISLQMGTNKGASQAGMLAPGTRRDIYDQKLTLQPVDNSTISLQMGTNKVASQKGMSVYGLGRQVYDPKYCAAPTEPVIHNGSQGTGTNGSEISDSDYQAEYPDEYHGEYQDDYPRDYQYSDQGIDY
Chain of UniProt O75956 (O75956 whole entry, looked up): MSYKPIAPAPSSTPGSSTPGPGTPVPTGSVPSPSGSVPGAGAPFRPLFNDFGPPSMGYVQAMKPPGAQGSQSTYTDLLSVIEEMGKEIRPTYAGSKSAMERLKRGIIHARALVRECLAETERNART

log2 fold change, inactive:
CDC26 (UniProt Q8NHZ8) 0.023
C16orf58 (UniProt Q96GQ5) 0.011
CASP8 isoform 9 (UniProt Q14790) 0.005
CDC37L1 (UniProt Q7L3B6) 0.042
COX20 isoform 2 (UniProt Q5RI15) -0.022
CCNDBP1 (UniProt O95273) 0.029
CDK13 (UniProt Q14004) 0.065
CAMKK2 (UniProt Q96RR4) 0.011
COCH (UniProt O43405) -0.012
CDAN1 (UniProt Q8IWY9) 0.023
C1D (UniProt Q13901) -0.043
CCNT1 (UniProt O60563) 0.038
CLN3 (UniProt Q13286) 0.065
CRLF3 (UniProt Q8IUI8) 0.089
CHAF1A (UniProt Q13111) -0.126
CD63 (UniProt P08962) -0.049
CCM2 isoform 2 (UniProt Q9BSQ5) -0.019
CFAP36 isoform 2 (UniProt Q96G28) 0.116
CLUH (UniProt O75153) 0.06
C15orf41 (UniProt Q9Y2V0) 0.032
CHMP4C (UniProt Q96CF2) 0.036
CCNK isoform 4 (UniProt O75909) 0.037
CHAMP1 (UniProt Q96JM3) 0.002
COMMD2 (UniProt Q86X83) 0.015
CMTR1 (UniProt Q8N1G2) -0.016
CDK2AP2 (UniProt O75956) 0.101
CCAR1 (UniProt Q8IX12) -0.015
CTBS (UniProt Q01459) 0.049
CETN2 (UniProt P41208) 0.057
CLCN7 (UniProt P51798) -0.007
CNN3 (UniProt Q15417) -0.022
CNN1 (UniProt P51911) -0.067
CHAC2 (UniProt Q8WUX2) 0.323
CRYM-AS1 (UniProt A6NIL9) -0.459
CCDC9 (UniProt Q9Y3X0) 0.115
CLASP2 (UniProt O75122) -0.003
CSTF2 (UniProt P33240) 0.022
